PubChem BioAssay (EPA / NIEHS)
Results filed as inconclusive are left out. Active and inactive are the calls of the source. Rule for the calls: active = hit-call score of the fitted dose curve at least 0.9, where 1 is the maximum; inconclusive = response in the unintended direction; inactive = score below 0.9.

Legend:
[1] = target: human Purinergic Receptor P2Y, P2RY1 (gene 5028) (UniProt P47900); test: NVS_GPCR_hPY2: NovaScreen (NVS) G Protein-Coupled Receptor Assay for human Purinergic Receptor P2Y (AID 2283281)
Sequence of human Purinergic Receptor P2Y, P2RY1 (gene 5028) (P47900 whole entry, looked up): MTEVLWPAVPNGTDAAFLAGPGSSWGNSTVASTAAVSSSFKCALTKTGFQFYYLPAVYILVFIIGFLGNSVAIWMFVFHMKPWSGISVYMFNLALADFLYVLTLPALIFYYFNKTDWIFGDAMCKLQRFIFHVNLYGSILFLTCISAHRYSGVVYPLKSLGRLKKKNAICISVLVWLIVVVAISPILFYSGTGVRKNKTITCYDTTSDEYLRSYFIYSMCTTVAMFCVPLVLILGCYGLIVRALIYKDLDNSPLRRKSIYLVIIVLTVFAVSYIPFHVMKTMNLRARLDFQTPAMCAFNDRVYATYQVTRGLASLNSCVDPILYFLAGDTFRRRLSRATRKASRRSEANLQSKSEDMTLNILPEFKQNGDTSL
Outline: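 Filtration scintillation readout of radioligand displacement on U937 extract, measured 1 h post-dosing. Single 25 uM duplicate screen, then singleton concentration series to 50 uM for chemicals passing threshold; DMSO as baseline.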

[2] = target: human Orphanin, Opioid Related Nociceptin Receptor 1 (ORL1), OPRL1 (gene 4987) (UniProt P41146); test: NVS_GPCR_hORL1: NovaScreen (NVS) G Protein-Coupled Receptor Assay for human Orphanin, Opioid Related Nociceptin Receptor 1 (ORL1) (AID 2283283)
Sequence of human Orphanin, Opioid Related Nociceptin Receptor 1 (ORL1), OPRL1 (gene 4987) (P41146 whole entry, looked up): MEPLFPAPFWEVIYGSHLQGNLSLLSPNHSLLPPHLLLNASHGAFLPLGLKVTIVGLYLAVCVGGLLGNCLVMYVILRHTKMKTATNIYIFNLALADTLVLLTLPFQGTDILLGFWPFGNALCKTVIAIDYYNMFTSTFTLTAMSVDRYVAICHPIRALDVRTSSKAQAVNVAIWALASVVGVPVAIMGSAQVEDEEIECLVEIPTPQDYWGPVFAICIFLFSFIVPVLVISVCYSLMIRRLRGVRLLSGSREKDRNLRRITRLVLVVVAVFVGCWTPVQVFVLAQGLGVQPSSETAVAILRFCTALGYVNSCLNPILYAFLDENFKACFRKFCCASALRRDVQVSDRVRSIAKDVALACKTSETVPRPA
Outline: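 Cell-free binding using HEK293-derived receptor protein: radioligand displacement measured by filter scintillation 1 hour after dosing. Primary testing at 25 uM in duplicate, followed by singleton concentration series up to 50 uM; DMSO served as negative control.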

[3] = test system: 5-hydroxytryptamine receptor 2C (pig); test: NVS_GPCR_p5HT2C: NovaScreen (NVS) G Protein-Coupled Receptor Assay for pig Serotonin, 5-Hydroxytryptamine Receptor 2C (5HT2C) (AID 2283288)
Outline: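 Radioligand displacement on membranes from pig choroid plexus, detected by filter scintillation counting after 1 h. Tested first at a single 25 uM in duplicate, then in concentration-response for actives; DMSO served as baseline.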

[4] = target: human Opioid Receptor Mu (Opiate Mu), OPRM1 (gene 4988) (UniProt P35372); test: NVS_GPCR_hOpiate_mu: NovaScreen (NVS) G Protein-Coupled Receptor Assay for human Opioid Receptor Mu (Opiate Mu) (AID 2283290);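 note: hits lower bound tracer signal versus DMSO meaning displacement of the ligand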
Sequence of human Opioid Receptor Mu (Opiate Mu), OPRM1 (gene 4988) (P35372 whole entry, looked up): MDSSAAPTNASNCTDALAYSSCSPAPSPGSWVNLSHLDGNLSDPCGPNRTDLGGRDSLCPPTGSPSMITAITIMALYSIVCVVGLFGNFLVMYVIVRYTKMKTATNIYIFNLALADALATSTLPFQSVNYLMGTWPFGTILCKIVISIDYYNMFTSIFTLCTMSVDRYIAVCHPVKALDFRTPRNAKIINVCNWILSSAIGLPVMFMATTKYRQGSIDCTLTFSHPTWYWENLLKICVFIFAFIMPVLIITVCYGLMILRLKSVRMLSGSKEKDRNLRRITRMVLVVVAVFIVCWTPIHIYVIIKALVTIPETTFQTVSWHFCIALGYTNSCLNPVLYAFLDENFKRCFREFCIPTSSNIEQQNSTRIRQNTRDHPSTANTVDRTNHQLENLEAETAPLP
Outline: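 CHO-derived receptor protein, cell-free; radioligand displacement, filtration + scintillation counting, read at 2.5 h. DMSO = negative control/baseline. Primary: 25 uM single conc, duplicate; secondary: concentration series.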

[5] = target: rat Adrenergic, Alpha 1A Receptor (Adra1A), Adra1a (gene 29412) (UniProt P43140); test: NVS_GPCR_rAdra1A: NovaScreen (NVS) G Protein-Coupled Receptor Assay for rat Adrenergic, Alpha 1A Receptor (Adra1A) (AID 2283296)
Sequence of rat Adrenergic, Alpha 1A Receptor (Adra1A), Adra1a (gene 29412) (P43140 whole entry, looked up): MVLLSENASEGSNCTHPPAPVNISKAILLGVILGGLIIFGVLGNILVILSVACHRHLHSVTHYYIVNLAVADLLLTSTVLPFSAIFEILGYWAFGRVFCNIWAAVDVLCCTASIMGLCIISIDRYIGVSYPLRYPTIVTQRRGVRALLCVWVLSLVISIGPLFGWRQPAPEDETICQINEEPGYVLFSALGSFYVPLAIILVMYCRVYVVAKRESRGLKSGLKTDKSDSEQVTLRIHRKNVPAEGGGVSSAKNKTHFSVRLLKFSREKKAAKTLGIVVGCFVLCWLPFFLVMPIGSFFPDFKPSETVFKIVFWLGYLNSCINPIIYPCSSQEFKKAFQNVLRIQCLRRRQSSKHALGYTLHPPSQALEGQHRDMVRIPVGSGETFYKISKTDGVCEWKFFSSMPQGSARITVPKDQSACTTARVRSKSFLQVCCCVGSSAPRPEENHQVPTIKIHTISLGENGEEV
Outline: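 Filter radiodetection after 1 h competitive binding on CEC-pretreated rat cortical membranes. Duplicate single-point screening at 25 uM; active chemicals retested across concentration series.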

[6] = target: rat Adrenergic Receptor, Alpha 2 (Adra2), Non-selective Binding, Adra2a (gene 25083) (UniProt P22909); test: NVS_GPCR_rAdra2_NonSelective: NovaScreen (NVS) G Protein-Coupled Receptor Assay for rat Adrenergic Receptor, Alpha 2 (Adra2), Non-selective Binding (AID 2283299)
Outline: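 Filter-based scintillation counting of radioligand binding to rat cortical membrane receptors, measured 1.25 hours post-dosing; loss of signal versus DMSO indicates displacement. Initial single-concentration duplicate at 25 uM, then concentration series.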

[7] = target: guinea pig Serotonin, 5-Hydroxytryptamine Receptor 4 (5HT4), HTR4 (gene 100135548) (UniProt O70528); test: NVS_GPCR_g5HT4: NovaScreen (NVS) G Protein-Coupled Receptor Assay for guinea pig Serotonin, 5-Hydroxytryptamine Receptor 4 (5HT4) (AID 2283294)
Sequence of guinea pig Serotonin, 5-Hydroxytryptamine Receptor 4 (5HT4), HTR4 (gene 100135548) (O70528 whole entry, looked up): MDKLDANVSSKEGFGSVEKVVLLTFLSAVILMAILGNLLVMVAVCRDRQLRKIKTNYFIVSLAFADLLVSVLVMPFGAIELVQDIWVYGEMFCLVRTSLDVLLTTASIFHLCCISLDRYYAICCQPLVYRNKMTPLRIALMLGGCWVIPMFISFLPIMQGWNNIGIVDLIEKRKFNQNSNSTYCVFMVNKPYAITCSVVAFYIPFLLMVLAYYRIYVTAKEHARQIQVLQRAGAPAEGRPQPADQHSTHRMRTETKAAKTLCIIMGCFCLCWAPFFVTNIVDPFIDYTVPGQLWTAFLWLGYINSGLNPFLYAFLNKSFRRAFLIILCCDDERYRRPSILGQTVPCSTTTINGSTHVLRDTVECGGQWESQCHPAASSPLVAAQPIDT
Outline: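 Compounds first screened in duplicate at 25 uM, actives followed up in concentration series. Binding measured as displacement of specific radioligand from guinea pig striatal membranes, 1 h, filter-based scintillation read-out versus DMSO baseline.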

[8] = target: rat Serotonin, 5-Hydroxytryptamine Receptor (5HT), Non-Selective Binding, Htr1a (gene 24473) (UniProt P19327); test: NVS_GPCR_r5HT_NonSelective: NovaScreen (NVS) G Protein-Coupled Receptor Assay for rat Serotonin, 5-Hydroxytryptamine Receptor (5HT), Non-Selective Binding (AID 2283295)
Sequence of rat Serotonin, 5-Hydroxytryptamine Receptor (5HT), Non-Selective Binding, Htr1a (gene 24473) (P19327 whole entry, looked up): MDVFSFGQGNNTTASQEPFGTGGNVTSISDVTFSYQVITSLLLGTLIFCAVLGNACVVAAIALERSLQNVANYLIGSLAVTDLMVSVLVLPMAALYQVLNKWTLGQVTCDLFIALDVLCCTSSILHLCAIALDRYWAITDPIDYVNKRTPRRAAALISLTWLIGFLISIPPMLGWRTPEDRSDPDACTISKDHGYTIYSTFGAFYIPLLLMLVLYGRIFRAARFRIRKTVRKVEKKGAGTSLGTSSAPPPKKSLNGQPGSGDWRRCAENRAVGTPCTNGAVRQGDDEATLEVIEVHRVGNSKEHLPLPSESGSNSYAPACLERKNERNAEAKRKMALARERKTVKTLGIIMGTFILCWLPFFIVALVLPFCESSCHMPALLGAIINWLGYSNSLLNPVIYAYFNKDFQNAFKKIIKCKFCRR
Outline: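 Rat cortex membrane preparation incubated 1 h with radioligand and test chemical; bound radioactivity counted after filtration. Screening began in duplicate at 25 uM with concentration-series follow-up; fitting relative to DMSO.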

[9] = test system: rabbit Platelet Activating Factor Receptor (PAF), gene 100354046; test: NVS_GPCR_rabPAF: NovaScreen (NVS) G Protein-Coupled Receptor Assay for rabbit Platelet Activating Factor Receptor (PAF) (AID 2283287)
Outline: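 Rabbit platelet membrane preparation; radioligand displacement read by filter-based scintillation counting 1 h after dosing, loss of signal versus DMSO. Primary screen in duplicate at 25 uM, actives followed up in concentration series.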

[10] = target: rat Adrenergic, Alpha 1, Non-selective Receptor (Adra1), Adra1a (gene 29412) (UniProt P43140); test: NVS_GPCR_rAdra1_NonSelective: NovaScreen (NVS) G Protein-Coupled Receptor Assay for rat Adrenergic, Alpha 1, Non-selective Receptor (Adra1) (AID 2283289)
Outline: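 Chemicals first screened in duplicate at 25 uM, then actives tested in concentration series up to 50 uM. Binding measured as displacement of radioligand from rat forebrain membrane receptors, 1 h, filtration with scintillation readout; DMSO baseline.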

[11] = test system: rat Adrenergic, Alpha 1B Receptor (Adra1B), gene 24173; test: NVS_GPCR_rAdra1B: NovaScreen (NVS) G Protein-Coupled Receptor Assay for rat Adrenergic, Alpha 1B Receptor (Adra1B) (AID 2283297)
Outline: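 Filter-binding radioligand competition on membranes from rat liver, read after 1 h by scintillation counting. Single-concentration duplicate screen at 25 uM, followed by concentration-response on actives, normalised to DMSO.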

[12] = target: rat Serotonin, 5-Hydroxytryptamine Receptor 1 (5HT1), Non-Selective Binding, Htr1a (gene 24473) (UniProt P19327); test: NVS_GPCR_r5HT1_NonSelective: NovaScreen (NVS) G Protein-Coupled Receptor Assay for rat Serotonin, 5-Hydroxytryptamine Receptor 1 (5HT1), Non-Selective Binding (AID 2283286)
Sequence of rat Serotonin, 5-Hydroxytryptamine Receptor 1 (5HT1), Non-Selective Binding, Htr1a (gene 24473) (P19327 whole entry, looked up): as above
Outline: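 Binding of a radioligand to rat cortex membranes is read by filtration and scintillation counting after 1 h. Compounds were screened at 25 uM in duplicate. Actives were then titrated to a top of 50 uM. DMSO is the baseline.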

[13] = target: rat Gamma-Aminobutyric Acid Type B Receptor (GABBR), Gabbr1 (gene 81657) (UniProt Q9Z0U4); test: NVS_GPCR_rGABBR: NovaScreen (NVS) G Protein-Coupled Receptor Assay for rat Gamma-Aminobutyric Acid Type B Receptor (GABBR) (AID 2283301)
Outline: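 Rat cortical membrane preparation, competitive radioligand binding for 1 h with filtration and scintillation readout. Actives from duplicate single-point 25 uM screening proceeded to concentration series with 50 uM top concentration.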

[14] = target: human Thromboxane A2 Receptor (TXA2), TBXA2R (gene 6915) (UniProt P21731); test: NVS_GPCR_hTXA2: NovaScreen (NVS) G Protein-Coupled Receptor Assay for human Thromboxane A2 Receptor (TXA2) (AID 2283282);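 note: actives reduce bound radioligand signal relative to DMSO baseline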
Sequence of human Thromboxane A2 Receptor (TXA2), TBXA2R (gene 6915) (P21731 whole entry, looked up): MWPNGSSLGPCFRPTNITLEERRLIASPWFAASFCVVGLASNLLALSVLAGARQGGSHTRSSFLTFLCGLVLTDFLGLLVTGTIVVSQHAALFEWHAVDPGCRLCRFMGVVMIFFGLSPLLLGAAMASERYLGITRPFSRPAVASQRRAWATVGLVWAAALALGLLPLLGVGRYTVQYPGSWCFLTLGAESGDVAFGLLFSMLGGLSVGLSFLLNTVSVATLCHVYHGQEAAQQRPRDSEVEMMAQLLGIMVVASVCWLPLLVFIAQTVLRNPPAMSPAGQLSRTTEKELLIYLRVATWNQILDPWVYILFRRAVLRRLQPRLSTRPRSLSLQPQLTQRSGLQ
Outline: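 Cell-free radioligand binding with human platelet-derived receptor; 1 h after dosing, filter-based scintillation counting, loss of signal vs DMSO. Primary screen in duplicate at 25 uM.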

[15] = target: mouse Cholecystokinin, CCK1 Receptor (CCKA), Cckar (gene 12425) (UniProt O08786); test: NVS_GPCR_mCCKAPeripheral: NovaScreen (NVS) G Protein-Coupled Receptor Assay for mouse Cholecystokinin, CCK1 Receptor (CCKA) (AID 2283285)
Sequence of mouse Cholecystokinin, CCK1 Receptor (CCKA), Cckar (gene 12425) (O08786 whole entry, looked up): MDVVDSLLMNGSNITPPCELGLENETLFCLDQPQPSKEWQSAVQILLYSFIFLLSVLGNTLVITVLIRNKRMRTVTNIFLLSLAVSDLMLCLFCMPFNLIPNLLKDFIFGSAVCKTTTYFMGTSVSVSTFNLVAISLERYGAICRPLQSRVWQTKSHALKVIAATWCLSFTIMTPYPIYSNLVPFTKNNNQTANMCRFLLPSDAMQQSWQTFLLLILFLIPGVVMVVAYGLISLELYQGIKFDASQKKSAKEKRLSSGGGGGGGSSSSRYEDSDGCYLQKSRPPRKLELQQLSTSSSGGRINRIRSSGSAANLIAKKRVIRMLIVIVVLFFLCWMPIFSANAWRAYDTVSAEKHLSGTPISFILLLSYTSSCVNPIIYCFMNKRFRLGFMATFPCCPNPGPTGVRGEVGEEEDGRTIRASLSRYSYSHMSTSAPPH
Outline: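 Chemicals were first screened in duplicate at 25 uM, with those meeting threshold (e.g., 30% inhibition) retested in singleton concentration series to 50 uM maximum. Binding of radioligand to mouse pancreatic membranes was read after 2 h by filtration and scintillation counting.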

[16] = target: mouse Cholecystokinin, CCK2 Receptor (CCKB), Cckbr (gene 12426) (UniProt P56481); test: NVS_GPCR_mCKKBCentral: NovaScreen (NVS) G Protein-Coupled Receptor Assay for mouse Cholecystokinin, CCK2 Receptor (CCKB) (AID 2283293)
Outline: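 Mouse forebrain membrane preparation incubated 2 h with chemical and radioligand; bound radioactivity counted after filtration. Single-concentration duplicate screen at 25 uM, then concentration series to 50 uM max for hits, DMSO as baseline.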

[17] = target: guinea pig Bradykinin Receptor B2 (BK2), BDKRB2 (gene 100135486) (UniProt O70526); test: NVS_GPCR_gBK2: NovaScreen (NVS) G Protein-Coupled Receptor Assay for guinea pig Bradykinin Receptor B2 (BK2) (AID 2283292)
Sequence of guinea pig Bradykinin Receptor B2 (BK2), BDKRB2 (gene 100135486) (O70526 whole entry, looked up): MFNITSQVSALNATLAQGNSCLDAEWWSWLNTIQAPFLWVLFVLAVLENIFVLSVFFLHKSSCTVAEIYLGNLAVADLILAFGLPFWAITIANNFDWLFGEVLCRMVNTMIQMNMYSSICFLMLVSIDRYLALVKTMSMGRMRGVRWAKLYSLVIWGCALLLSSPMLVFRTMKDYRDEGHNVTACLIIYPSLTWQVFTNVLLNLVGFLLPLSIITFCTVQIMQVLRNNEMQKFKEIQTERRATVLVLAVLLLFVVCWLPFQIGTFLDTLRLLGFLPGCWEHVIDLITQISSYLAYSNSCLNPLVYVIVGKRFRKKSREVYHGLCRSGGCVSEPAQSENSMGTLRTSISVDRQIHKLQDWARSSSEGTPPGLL
Outline: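 Guinea pig ileum membrane preparation incubated 1 h with radioligand and test chemical; bound counts measured after filtration. Primary duplicate screening at 25 uM, then singleton concentration series with a 50 uM top dose; DMSO as baseline.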

[18] = target: rat Adrenergic Receptor, Beta (Adrb), Non-selective Binding, Adrb1 (gene 24925) (UniProt P18090); test: NVS_GPCR_rAdrb_NonSelective: NovaScreen (NVS) G Protein-Coupled Receptor Assay for rat Adrenergic Receptor, Beta (Adrb), Non-selective Binding (AID 2283298)
Sequence of rat Adrenergic Receptor, Beta (Adrb), Non-selective Binding, Adrb1 (gene 24925) (P18090 whole entry, looked up): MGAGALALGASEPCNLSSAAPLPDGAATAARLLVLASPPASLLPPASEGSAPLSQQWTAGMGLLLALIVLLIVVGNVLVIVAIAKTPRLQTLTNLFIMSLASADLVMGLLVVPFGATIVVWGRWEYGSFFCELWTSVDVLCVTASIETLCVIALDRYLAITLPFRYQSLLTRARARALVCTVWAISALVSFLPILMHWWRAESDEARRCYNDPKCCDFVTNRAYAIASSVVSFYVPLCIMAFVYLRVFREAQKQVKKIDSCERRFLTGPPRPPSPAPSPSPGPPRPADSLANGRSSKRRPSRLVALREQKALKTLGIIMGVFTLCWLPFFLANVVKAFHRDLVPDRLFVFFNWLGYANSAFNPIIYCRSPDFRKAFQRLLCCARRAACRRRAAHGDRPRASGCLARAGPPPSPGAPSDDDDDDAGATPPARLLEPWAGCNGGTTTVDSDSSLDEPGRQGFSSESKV
Outline: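 Rat cortical membranes incubated 1 h with beta-adrenergic radioligand and test chemical; bound ligand measured by filtration and scintillation counting. Screen at 25 uM duplicate, then concentration series with 50 uM maximum; loss of signal versus DMSO.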

[19] = target: human Vasopressin 1A Receptor (V1A), AVPR1A (gene 552) (UniProt P37288); test: NVS_GPCR_hV1A: NovaScreen (NVS) G Protein-Coupled Receptor Assay for human Vasopressin 1A Receptor (V1A) (AID 2283284)
Sequence of human Vasopressin 1A Receptor (V1A), AVPR1A (gene 552) (P37288 whole entry, looked up): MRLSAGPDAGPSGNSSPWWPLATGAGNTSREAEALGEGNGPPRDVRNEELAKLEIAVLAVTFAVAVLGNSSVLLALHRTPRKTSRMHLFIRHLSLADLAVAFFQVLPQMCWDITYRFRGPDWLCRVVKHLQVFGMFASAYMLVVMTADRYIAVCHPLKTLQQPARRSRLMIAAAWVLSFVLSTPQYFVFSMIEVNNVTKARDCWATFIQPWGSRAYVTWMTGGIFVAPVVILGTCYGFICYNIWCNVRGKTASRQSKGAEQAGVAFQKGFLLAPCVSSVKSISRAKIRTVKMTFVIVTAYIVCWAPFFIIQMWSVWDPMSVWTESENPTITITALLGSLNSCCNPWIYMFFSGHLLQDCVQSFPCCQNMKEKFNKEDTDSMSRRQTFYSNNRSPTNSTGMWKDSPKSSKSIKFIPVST
Outline: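 Single-concentration duplicate screen at 25 uM, with concentration-response follow-up (top 50 uM) for actives. The assay measured displacement of a radioligand from human platelet-derived receptor after 1.5 h, detected by filtration and scintillation counting.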

[20] = target: rat Histamine Receptor (H3), Hrh3 (gene 85268) (UniProt Q9QYN8); test: NVS_GPCR_rH3: NovaScreen (NVS) G Protein-Coupled Receptor Assay for rat Histamine Receptor (H3) (AID 2283303)
Outline: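 Filter-binding radioligand competition on rat forebrain membranes, 1 h incubation; compounds screened at 25 µM in duplicate and followed in concentration series to 50 µM, loss of bound signal vs DMSO.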

Question: For O=C(O)CCCCC(=O)O, which outcome [1] is on record?
Answer: inactive

Question: With CCOC(=O)CCC(=O)OCC as the compound, how does the outcome [1] read?
Answer: inactive

Question: What about the outcome [2] of the same compound?
Answer: inactive

Question: What about the outcome [3] of the same compound?
Answer: inactive

Question: What about the outcome [4] of the same compound?
Answer: inactive

Question: What about the outcome [5] of the same compound?
Answer: inactive

Question: What about the outcome [6] of the same compound?
Answer: inactive

Question: Which outcome [3] does the source give for C=CCc1ccc(O)c(OC)c1 here?
Answer: inactive

Question: For CCc1c(C(=O)NN2CCCCC2)nn(-c2ccc(Cl)cc2Cl)c1-c1ccc(Br)cc1, which outcome [4] is on record?
Answer: inactive

Question: What about the outcome [7] of the same compound?
Answer: inactive

Question: And the AC50 [8]?
Answer: 12 µM (active)

Question: What does the source list for CN1CCN(Cc2cc(-c3ccc4[nH]c(=O)oc4c3)co2)[C@@H](c2ccc(F)cc2)C1?
Answer: outcome [9]: inactive; AC50 [3]: 0.25 µM (active); AC50 [10]: 8.23 µM (active); AC50 [4]: 22 µM (active); AC50 [8]: 0.0493 µM (active); AC50 [5]: 10.3 µM (active); AC50 [11]: 22 µM (active)

Question: Which outcome [12] does the source give for Nc1ccccc1N here?
Answer: inactive

Question: With COc1ccc2c(c1)c(CC(=O)O)c(C)n2C(=O)c1ccc(Cl)cc1 as the compound, how does the outcome [13] read?
Answer: inactive

Question: For COc1cc(-c2nc(NC(=O)c3cc4cc(C)cc(C)c4n3CC(=O)O)sc2CCC2CCCCC2)c(OC)cc1Cl, which outcome [14] is on record?
Answer: inactive

Question: What about the AC50 [15] of the same compound?
Answer: 0.178 µM (active)

Question: O=C(N[C@@H](Cc1ccccc1)[C@@H](O)C(=O)N1C[C@@H](O)[C@@H](O)C1)c1cc2cc(Cl)ccc2[nH]1 was tested. Which AC50 [15] did it give?
Answer: 11.9 µM (active)

Question: And the AC50 [4]?
Answer: 4.96 µM (active)

Question: And the AC50 [16]?
Answer: 8.74 µM (active)

Question: What about the outcome [8] of the same compound?
Answer: inactive

Question: CC=Cc1ccc(O)c(OC)c1 was tested. Which outcome [4] did it give?
Answer: inactive

Question: Which results are given for CC1=C(/C=C/C(C)=C/C=C/C(C)=C/CO)C(C)(C)CCC1?
Answer: outcome [4]: inactive; outcome [8]: inactive

Question: Which outcome [17] does the source give for COc1cc(C=O)ccc1O here?
Answer: inactive

Question: With Cc1nc(-c2ccc3c(c2)CCN(CCC2CCC(NC(=O)/C=C/c4ccc(F)cc4)CC2)CC3)no1 (stereo not given) as the compound, how does the outcome [18] read?
Answer: inactive

Question: Which outcome [7] does the source give for CCCCCCC(=O)OCC here?
Answer: inactive

Question: What does the source list for COCCOC[C@H](CC1(C(=O)NC2CCC(C(=O)O)CC2)CCCC1)C(=O)Oc1ccc2c(c1)CCC2 (stereo not given in full)?
Answer: outcome [2]: inactive; outcome [12]: inactive

Question: Which outcome [19] does the source give for Cc1cccc(C)c1O here?
Answer: inactive

Question: Which outcome [8] does the source give for CC(=O)C(C)=CC1C(C)=CCCC1(C)C (stereo not given) here?
Answer: inactive

Question: What about the outcome [18] of the same compound?
Answer: inactive

Question: CNCc1cc(F)ccc1Oc1ccc(Cl)c(Cl)c1 was tested. Which outcome [14] did it give?
Answer: inactive

Question: What about the AC50 [18] of the same compound?
Answer: 12.2 µM (active)

Question: And the outcome [20]?
Answer: inactive
